Reference: the supplement of paper PMC11732987, “Enantioselective OTUD7B fragment discovery through chemoproteomics screening and high-throughput optimisation” (Communications Chemistry, 2025)

How the values were obtained:
Test in all cases: log2 ratio of Biotin-Ahx-Ub-VS probe labelling (fragment/DMSO); higher = less target engagement (more negative = stronger competition), active = hit call of the paper (q ≤ 0.05, log2 ratio ≤ -1)
Conditions in all cases: compound concentration: 200 uM; treatment time: 3 h
USP19 = biological target: T1, USP19 (UniProt O94966)
T1 sequence (whole entry): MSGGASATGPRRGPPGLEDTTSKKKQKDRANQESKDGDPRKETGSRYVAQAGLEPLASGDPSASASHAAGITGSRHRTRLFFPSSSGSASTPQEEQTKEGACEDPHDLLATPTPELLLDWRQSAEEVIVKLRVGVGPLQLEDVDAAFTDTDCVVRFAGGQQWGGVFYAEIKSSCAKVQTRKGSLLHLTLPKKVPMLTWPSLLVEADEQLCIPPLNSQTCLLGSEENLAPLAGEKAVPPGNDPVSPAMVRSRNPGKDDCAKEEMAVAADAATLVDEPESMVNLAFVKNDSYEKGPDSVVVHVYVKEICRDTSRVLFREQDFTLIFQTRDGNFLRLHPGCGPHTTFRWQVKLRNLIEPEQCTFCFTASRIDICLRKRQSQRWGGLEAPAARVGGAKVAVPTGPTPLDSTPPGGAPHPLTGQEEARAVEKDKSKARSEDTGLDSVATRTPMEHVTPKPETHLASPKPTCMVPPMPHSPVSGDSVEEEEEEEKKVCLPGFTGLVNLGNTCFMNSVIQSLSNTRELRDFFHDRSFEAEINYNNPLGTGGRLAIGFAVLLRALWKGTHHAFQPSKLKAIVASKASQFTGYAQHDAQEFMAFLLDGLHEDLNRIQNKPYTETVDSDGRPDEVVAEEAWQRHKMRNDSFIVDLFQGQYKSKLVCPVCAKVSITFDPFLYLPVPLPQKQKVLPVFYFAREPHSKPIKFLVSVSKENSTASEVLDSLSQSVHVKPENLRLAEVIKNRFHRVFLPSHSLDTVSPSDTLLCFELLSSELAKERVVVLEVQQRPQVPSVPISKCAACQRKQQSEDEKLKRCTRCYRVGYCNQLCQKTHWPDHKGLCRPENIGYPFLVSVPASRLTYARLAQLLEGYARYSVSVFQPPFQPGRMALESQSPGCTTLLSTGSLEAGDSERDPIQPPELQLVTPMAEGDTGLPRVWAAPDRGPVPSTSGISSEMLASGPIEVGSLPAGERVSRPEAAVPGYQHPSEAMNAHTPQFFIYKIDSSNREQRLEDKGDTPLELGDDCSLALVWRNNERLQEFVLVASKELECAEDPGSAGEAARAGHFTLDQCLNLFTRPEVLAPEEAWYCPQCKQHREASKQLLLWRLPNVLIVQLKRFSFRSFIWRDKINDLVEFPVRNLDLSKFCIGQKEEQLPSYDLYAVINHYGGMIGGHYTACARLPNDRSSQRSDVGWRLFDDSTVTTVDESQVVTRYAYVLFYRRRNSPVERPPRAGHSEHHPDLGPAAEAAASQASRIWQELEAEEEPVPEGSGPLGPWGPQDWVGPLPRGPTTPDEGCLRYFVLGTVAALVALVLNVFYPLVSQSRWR
Outline: (§1)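 Labelled DUBs from HEK293T lysate were NeutrAvidin-enriched, digested with LysC and trypsin, and run by diaPASEF LC-MS/MS. Before that, each 495 µg sample in Tris/CHAPS/IGEPAL buffer with protease inhibitors was treated in triplicate with fragment at 200 µM or vehicle for 3 h, then with Biotin-Ahx-Ub-VS at 0.5 µM final for 1 h. Values are average log2 ratios of fragment over vehicle by unpaired t-test, based on global-median-normalised Spectronaut label-free quantities from proteins with ≥2 unique peptides.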

USP22 = biological target: T2, USP22 (UniProt Q9UPT9)
T2 sequence (whole entry): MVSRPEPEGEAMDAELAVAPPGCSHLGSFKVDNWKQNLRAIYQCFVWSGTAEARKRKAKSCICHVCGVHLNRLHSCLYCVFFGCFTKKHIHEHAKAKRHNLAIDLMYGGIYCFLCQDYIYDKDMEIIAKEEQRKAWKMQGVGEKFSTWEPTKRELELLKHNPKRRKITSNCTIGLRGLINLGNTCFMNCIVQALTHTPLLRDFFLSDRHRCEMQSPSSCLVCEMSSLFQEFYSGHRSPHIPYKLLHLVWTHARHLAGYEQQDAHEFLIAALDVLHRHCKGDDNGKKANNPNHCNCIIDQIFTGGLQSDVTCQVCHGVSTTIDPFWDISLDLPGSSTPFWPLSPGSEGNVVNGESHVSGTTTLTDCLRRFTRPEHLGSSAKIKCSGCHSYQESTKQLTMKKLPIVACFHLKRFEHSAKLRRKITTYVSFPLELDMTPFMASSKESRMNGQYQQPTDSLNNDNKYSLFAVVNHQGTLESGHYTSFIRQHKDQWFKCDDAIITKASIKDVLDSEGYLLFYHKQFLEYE
Outline: as §1

USP24 = USP24 (UniProt Q9UPU5)
Chain of USP24 (Q9UPU5 whole entry): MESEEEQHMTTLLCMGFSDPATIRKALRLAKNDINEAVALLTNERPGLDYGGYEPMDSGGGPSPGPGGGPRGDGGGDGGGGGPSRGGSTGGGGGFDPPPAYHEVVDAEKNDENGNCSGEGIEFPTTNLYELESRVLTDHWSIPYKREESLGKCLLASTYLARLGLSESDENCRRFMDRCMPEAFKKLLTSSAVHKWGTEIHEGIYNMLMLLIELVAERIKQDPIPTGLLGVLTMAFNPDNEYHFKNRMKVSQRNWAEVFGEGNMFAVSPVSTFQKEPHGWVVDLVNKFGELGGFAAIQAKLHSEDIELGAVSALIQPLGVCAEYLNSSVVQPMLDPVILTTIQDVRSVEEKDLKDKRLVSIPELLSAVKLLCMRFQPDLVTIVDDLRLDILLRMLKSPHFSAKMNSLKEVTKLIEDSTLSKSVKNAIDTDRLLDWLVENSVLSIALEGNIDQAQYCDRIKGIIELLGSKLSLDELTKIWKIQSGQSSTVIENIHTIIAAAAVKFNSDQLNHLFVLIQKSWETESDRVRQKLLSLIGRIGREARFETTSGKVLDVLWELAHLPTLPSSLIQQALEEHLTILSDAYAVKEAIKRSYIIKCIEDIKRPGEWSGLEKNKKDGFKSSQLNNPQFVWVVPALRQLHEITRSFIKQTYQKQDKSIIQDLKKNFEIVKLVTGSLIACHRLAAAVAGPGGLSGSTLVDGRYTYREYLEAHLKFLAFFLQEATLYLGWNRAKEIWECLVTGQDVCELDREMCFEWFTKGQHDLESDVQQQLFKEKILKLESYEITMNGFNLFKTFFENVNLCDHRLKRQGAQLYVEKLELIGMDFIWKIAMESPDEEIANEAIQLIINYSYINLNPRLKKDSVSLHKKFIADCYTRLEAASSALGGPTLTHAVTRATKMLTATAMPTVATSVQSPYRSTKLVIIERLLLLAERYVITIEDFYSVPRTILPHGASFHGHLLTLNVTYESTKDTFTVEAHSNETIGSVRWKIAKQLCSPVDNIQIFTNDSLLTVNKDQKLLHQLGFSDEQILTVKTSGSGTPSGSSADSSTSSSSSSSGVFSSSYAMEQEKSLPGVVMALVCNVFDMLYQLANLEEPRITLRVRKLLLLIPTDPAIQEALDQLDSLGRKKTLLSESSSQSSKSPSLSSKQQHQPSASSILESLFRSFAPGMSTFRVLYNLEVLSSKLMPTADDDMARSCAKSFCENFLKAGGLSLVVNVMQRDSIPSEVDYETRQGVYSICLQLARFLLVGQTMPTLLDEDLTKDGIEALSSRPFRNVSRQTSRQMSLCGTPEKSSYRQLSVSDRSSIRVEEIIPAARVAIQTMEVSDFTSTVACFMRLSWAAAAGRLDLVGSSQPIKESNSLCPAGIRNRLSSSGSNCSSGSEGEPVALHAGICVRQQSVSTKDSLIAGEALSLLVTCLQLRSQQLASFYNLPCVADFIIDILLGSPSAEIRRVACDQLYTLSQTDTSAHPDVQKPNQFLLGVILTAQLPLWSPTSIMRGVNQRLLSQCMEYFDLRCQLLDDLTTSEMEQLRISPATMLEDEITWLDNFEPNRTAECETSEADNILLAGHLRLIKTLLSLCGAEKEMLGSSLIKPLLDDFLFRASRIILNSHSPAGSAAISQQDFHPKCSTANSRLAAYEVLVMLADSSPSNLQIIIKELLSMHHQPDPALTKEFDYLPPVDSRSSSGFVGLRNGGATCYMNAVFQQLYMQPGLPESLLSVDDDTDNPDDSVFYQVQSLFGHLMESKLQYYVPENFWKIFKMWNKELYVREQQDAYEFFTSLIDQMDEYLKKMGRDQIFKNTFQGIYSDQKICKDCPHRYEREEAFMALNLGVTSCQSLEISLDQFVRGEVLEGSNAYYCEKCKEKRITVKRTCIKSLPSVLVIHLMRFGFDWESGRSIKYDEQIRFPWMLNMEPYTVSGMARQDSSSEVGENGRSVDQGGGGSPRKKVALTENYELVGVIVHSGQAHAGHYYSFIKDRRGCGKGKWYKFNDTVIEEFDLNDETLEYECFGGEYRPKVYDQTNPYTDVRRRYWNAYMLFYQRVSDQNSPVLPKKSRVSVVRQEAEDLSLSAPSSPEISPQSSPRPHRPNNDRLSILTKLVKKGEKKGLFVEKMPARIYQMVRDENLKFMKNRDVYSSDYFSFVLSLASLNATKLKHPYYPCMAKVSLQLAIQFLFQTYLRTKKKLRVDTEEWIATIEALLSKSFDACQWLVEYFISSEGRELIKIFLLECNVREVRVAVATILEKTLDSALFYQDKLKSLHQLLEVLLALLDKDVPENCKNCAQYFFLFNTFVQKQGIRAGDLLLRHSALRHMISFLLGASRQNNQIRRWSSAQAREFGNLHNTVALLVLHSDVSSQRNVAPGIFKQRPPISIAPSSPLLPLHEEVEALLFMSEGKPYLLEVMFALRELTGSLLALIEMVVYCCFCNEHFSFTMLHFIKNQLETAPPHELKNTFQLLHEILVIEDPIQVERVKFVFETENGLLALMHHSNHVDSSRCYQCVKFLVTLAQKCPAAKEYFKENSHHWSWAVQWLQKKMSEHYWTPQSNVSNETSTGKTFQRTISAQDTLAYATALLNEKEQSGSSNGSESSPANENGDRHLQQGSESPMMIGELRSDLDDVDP
Outline: as §1

USP25 = biological target: T3, USP25 (UniProt Q9UHP3)
T3 sequence (whole entry): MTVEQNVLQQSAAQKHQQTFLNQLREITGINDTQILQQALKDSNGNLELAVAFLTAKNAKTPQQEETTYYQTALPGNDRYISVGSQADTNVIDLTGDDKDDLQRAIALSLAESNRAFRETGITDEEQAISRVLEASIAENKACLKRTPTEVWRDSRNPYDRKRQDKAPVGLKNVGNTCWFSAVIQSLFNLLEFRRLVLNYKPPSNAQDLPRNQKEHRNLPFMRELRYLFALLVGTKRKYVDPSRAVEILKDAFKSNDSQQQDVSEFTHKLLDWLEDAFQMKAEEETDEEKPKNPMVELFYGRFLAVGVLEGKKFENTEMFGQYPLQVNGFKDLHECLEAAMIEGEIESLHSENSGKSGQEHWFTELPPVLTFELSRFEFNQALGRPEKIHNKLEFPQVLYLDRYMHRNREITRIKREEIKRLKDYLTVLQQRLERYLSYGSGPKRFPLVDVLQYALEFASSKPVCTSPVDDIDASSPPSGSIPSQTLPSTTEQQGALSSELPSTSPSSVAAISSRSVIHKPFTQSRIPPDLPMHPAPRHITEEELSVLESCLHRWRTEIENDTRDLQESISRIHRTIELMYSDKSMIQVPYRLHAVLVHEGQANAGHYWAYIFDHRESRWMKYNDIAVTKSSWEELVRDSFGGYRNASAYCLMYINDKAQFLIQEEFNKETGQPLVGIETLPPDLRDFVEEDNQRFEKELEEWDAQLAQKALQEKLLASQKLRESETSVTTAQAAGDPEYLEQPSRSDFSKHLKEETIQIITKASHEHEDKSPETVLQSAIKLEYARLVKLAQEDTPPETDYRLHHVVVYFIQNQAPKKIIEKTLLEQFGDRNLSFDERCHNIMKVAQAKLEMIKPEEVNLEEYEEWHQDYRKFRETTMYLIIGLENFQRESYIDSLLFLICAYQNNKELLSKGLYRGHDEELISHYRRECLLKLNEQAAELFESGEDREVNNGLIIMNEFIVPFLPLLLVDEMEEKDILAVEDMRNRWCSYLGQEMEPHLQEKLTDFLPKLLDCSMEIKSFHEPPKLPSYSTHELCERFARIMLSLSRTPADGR
Outline: as §1

USP28 = biological target: T4, USP28 (UniProt Q96RU2)
T4 sequence (whole entry): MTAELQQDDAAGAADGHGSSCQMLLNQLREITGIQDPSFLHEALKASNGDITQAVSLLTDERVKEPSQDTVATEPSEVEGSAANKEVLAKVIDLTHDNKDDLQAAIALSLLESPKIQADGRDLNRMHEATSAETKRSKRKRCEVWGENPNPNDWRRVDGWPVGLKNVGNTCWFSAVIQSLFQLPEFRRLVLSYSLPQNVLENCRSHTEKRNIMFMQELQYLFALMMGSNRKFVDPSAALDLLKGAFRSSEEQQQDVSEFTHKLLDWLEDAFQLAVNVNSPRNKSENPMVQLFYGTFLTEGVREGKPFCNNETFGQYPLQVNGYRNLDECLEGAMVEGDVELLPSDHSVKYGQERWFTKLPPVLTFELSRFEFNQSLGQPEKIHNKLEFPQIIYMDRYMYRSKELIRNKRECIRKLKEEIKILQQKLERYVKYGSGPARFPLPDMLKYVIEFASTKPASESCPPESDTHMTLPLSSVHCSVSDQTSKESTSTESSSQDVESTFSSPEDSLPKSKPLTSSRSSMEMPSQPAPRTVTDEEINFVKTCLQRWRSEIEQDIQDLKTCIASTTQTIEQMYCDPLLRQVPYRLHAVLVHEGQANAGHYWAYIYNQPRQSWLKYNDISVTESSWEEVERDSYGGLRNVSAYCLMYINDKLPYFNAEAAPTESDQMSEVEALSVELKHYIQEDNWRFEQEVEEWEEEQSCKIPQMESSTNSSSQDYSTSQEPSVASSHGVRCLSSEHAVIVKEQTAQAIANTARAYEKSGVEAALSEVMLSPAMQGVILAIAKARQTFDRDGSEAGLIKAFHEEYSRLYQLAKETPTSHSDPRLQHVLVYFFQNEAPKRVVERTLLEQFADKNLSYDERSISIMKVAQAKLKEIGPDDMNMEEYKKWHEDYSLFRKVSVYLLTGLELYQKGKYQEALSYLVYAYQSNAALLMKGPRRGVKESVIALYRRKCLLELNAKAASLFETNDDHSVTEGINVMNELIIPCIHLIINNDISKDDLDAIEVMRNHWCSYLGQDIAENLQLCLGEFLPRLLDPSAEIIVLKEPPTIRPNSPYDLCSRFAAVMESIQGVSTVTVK
Outline: as §1

Measured: log2 ratio of Biotin-Ahx-Ub-VS probe labelling

O=C(CCl)Nc1cc(Cl)ccc1C(=O)O
inactive: USP19 -0.0222 | USP22 0.0608 | USP24 -0.0569 | USP25 0.269 | USP28 -0.0169
